# In PubChem BioAssay AID463173 (ICCB-Longwood Screening Facility, Harvard Medical School, 2010):
# The whole screen tested about 52,000 compounds, of which about 4,300 (8.3%) were called active. The sample holds actives, similar compounds and a random draw of the others, so the mix is not that of the screen. No stated cut-off is given here; in the data, active means survival mostly below about 52% (no sharp cut-off); inactive means mostly above about 56%.
# Test system: DeltatarO mutant
# Assay: growth inhibition of S. aureus wild type versus tarO mutant, primary screen, teichoic acid synthesis inhibitors, RN4220, OD600 (AID 463173)
# Conditions: OD600, 18 h, stronger effect = lower value, screened at 18.75 µg/mL (by protocol)
row,SMILES,survival
1,CCC(C(=O)N(C)Cc1ccccc1)n1nc(C)c2sc3ccccc3c2c1=O (configuration not stated),66% (inactive)
2,COc1ccc(C(=O)Nc2nnc(S(=O)(=O)N(CC(C)C)c3ccc(C)cc3)s2)cc1OC,68% (inactive)
3,CC(C(=O)NCc1ccccc1)n1ccc2cc(S(=O)(=O)N3CCCC3)ccc21 (configuration not stated),20% (active)
4,COC(=O)c1c(SCC(=O)Nc2cccc(C(F)(F)F)c2)[nH]c2ccccc2c1=O,82% (inactive)
5,COc1ccc(CCn2cc3c(c2-c2ccccc2Br)c(=O)n(C)c(=O)n3C)cc1OC,67% (inactive)
6,COc1ccc(S(=O)(=O)N(CCc2ccccc2)CC(=O)Nc2cc(Cl)ccc2C)cc1,58% (inactive)
7,Cc1oc2ncnc(N3CCOCC3)c2c1C(=O)NCc1ccc(Cl)cc1,94% (inactive)
8,CCOC(=O)c1ccccc1NC(=O)c1sc2ncn(CC)c(=O)c2c1C,68% (inactive)
9,O=C(Nc1ccc(Br)cc1)c1ccc2c3c(onc13)-c1ccccc1C2=O,72% (inactive)
10,COc1ccc(-c2nc(C)c(CCNC(=O)c3cccc(C)c3)s2)cc1OC,86% (inactive)
11,COc1ccccc1Cn1ccn(Cc2ccc(C)cc2)c(=O)c1=O,112% (inactive)
12,Cc1ccc(CNC(=O)c2oc3c(c2C)-c2nn(Cc4ccc(Cl)cc4)cc2CC3)cc1,57% (inactive)
13,O=C(Nc1ccc(N2CCC(c3ccccc3)C2)c(C(=O)O)c1)c1ccc(Cl)cc1 (configuration not stated),60% (inactive)
14,CN(C)c1oc(-c2ccc(COc3ccccc3)o2)nc1C#N,39% (active)
15,Cn1cnc2c(=O)oc3ccc(S(=O)(=O)N4CCN(c5cccc(Cl)c5)CC4)cc3c21,-5% (active)
16,Cc1cccc(N2CCN(C(=O)C3CCN(S(=O)(=O)c4c(C)noc4C)CC3)CC2C)c1 (configuration not stated),100% (inactive)
17,O=C(O)C1C2C=CC(C2)C1C(=O)NCCO (configuration not stated),82% (inactive)
18,Cc1ccccc1CNC(=O)C(=O)NCC(c1ccco1)S(=O)(=O)c1ccccc1 (configuration not stated),92% (inactive)
19,Cc1ccc(S(=O)(=O)N2CCc3cc(C(=O)Nc4ccc(C)c(C)c4)ccc32)cc1,60% (inactive)
20,CCOC(=O)c1c(NC(=O)c2cc(Cl)ccc2Cl)sc2c1CCCC2,72% (inactive)
21,CCCCOc1ccc(C(=O)NCCc2csc(-c3ccc(OC)cc3)n2)cc1,108% (inactive)
22,COc1ccc(CNC(=O)c2cn(-c3cccc(OC)c3)c(=O)c3ccccc23)cc1,67% (inactive)
23,COc1ccc(N2CCN(C(=O)c3ccc4nc(N5CCC(C)CC5)sc4c3)CC2)cc1,84% (inactive)
24,CCOc1ccc(CCNC(=O)c2cnc3c(-c4ccccc4)c(C)nn3c2C)cc1OCC,20% (active)
25,CCOC(=O)N1CCN(C(=O)c2ccc3c(c2)N(Cc2ccccc2F)C(=O)c2ccccc2S3(=O)=O)CC1,72% (inactive)

row,SMILES,survival
1,COc1ccc2c(c1)c1c(c(=O)n(CCc3ccccc3)c(=O)n1Cc1ccccc1)n2C,90% (inactive)
2,COc1ccc(N(CC(=O)Nc2cccc(Cl)c2C)S(=O)(=O)c2c(C)nn(C)c2C)cc1,62% (inactive)
3,O=C(Nc1sc2c(c1C(=O)N1CCCCC1)CCCC2)c1ccccc1Cl,69% (inactive)
4,Cc1cccc(OCC(=O)NCCc2nc3ccccc3[nH]2)c1C,79% (inactive)
5,COC(=O)c1ccc(NC(=O)Cc2coc3cc(C)ccc23)cc1,91% (inactive)
6,COC(=O)C1=C(c2ccccc2)c2ccccc2S(=O)(=O)N1CC(=O)Nc1ccc(F)c(F)c1,40% (inactive)
7,CCOC(=O)c1c(NC(=O)/C=C/c2ccc(C)cc2)sc(C(C)=O)c1C,79% (inactive)
8,COC(=O)c1cccc(CN2C(=O)SC(Nc3ccc(C)cc3)C2=O)c1 (configuration not stated),50% (inactive)
9,Cc1cccc(NC(=O)CSc2nc(C)cc(C)c2C(=O)Nc2ccc(Cl)cc2)c1,44% (inactive)
10,CCOC(=O)C1CCN(C(=O)c2ccc(C)c(NC(=O)c3nsc4ccccc34)c2)CC1,88% (inactive)
11,CCc1nn2c(-c3ccco3)ccnc2c1-c1ccccc1,84% (inactive)
12,O=c1c2sc3ccccc3c2n(Cc2cccc(F)c2)c(=O)n1Cc1ccccc1,78% (inactive)
13,O=C(Nc1ccc(C(F)(F)F)cc1)C1CCC(CNS(=O)(=O)c2cccc3nsnc23)CC1 (configuration not stated),49% (inactive)
14,COc1ccc(CCNC(=O)c2cc3n(n2)C(C(F)(F)F)CC(C2CC2)N3)cc1OC (configuration not stated),99% (inactive)
15,Cc1cccc(C)c1OCC(=O)Nc1nonc1-c1ccc(Br)cc1,41% (active)
16,Cc1nn(C(=O)c2ccccc2)c2c1C(=O)CC(C)(C)C2,74% (inactive)
17,CC(C)Cn1c(SCc2cccc(F)c2)nc2ccsc2c1=O,74% (inactive)
18,CCN1CCN(CCCNC(=O)c2cc3c(=O)n(CC)c4ccccc4c3s2)CC1,97% (inactive)
19,CC(=O)Nc1cc(-c2ccc(Cl)cc2)[nH]n1,106% (inactive)
20,Cc1ccc(COc2ccc3oc(-c4ccccc4)c(C(=O)O)c3c2)cc1,34% (active)
21,CCOC(=O)C1CCCN(c2c3c(nc4cc(-c5ccc(F)cc5)nn24)CCCC3)C1 (configuration not stated),76% (inactive)
22,Cc1ccc2oc(-c3cccc(NC(=O)c4sc5c([N+](=O)[O-])cccc5c4Cl)c3)nc2c1,67% (inactive)
23,CCn1cc(C(=O)N2CCN(c3cccc(Cl)c3)CC2)c2cc(OC)c(OC)cc2c1=O,54% (inactive)
24,CCOC(=O)c1ccccc1NC(=O)CCc1nc(-c2ccc(C)cc2)no1,58% (inactive)
25,CCOC(=O)N1CCN(C(=O)c2cnn3c(C(F)(F)F)cc(-c4cccc(OC)c4)nc23)CC1,68% (inactive)

row,SMILES,survival
1,CCOC(=O)c1c(NC(=O)COc2ccc(C(C)(C)C)cc2)sc2c1CCCC2,75% (inactive)
2,O=C(Nc1ccc(F)cc1)N1CCCC(c2nc3c(nnn3Cc3ccccc3Cl)c(=O)[nH]2)C1 (configuration not stated),88% (inactive)
3,COc1ccc(NC(=O)c2sc3nc(C)c(C(=O)Nc4ccc(C)cc4C)c(-c4sccc4C)c3c2N)cc1,91% (inactive)
4,CCN(CC)CCNC(=O)c1sc2nc(C)cc(C)c2c1-n1cccc1,86% (inactive)
5,Cc1ccc(Cc2cn3cc(-c4ccccc4)nc3s2)cc1,66% (inactive)
6,Cc1ccc2nc(CSc3nnc(NC(=O)CC(C)C)s3)cc(=O)n2c1,76% (inactive)
7,Cc1oc(-c2cccc(Cl)c2)nc1CS(=O)(=O)CC(=O)NCc1ccccc1Cl,49% (inactive)
8,O=C(Nc1ccc(Cl)c(Cl)c1)c1cc(S(=O)(=O)N2CCN(c3cccc(Cl)c3)CC2)ccc1F,68% (inactive)
9,O=C(OCC1CCCO1)c1ccc2c(c1)N(Cc1ccc(F)cc1)C(=O)c1ccccc1S2(=O)=O (configuration not stated),101% (inactive)
10,CCCCN1CC(c2nc3ccccc3n2CCCCOc2c(C)cccc2C)CC1=O (configuration not stated),46% (active)
11,CS(=O)(=O)NCCc1csc2nc(-c3ccccc3)nn12,-2% (active)
12,CCOC(=O)c1ccc(NC(=O)Cn2cc(C(=O)C3CC3)c3ccccc32)cc1,68% (inactive)
13,COc1cccc(Cn2c(=O)n(CCc3ccccc3)c(=O)c3c2c2cc(OC)ccc2n3C)c1,81% (inactive)
14,N#CC1=C(N)OC2=C(C(=O)CCC2)C1c1ccccc1C(F)(F)F (configuration not stated),78% (inactive)
15,COC(=O)c1ccc(Cl)cc1NC(=O)NC(C)c1c(-n2cccc2)sc(C)c1C (configuration not stated),19% (active)
16,CCN(CC)N=Nc1ccc(S(=O)(=O)N2CCSC2C(=O)O)cc1 (configuration not stated),103% (inactive)
17,COc1cc(Cl)c(C)cc1NC(=O)CCc1c(C)nc2cc(-c3cccc(F)c3)nn2c1C,74% (inactive)
18,CCc1nc2c(cnn2-c2ccccc2)c(=O)n1-c1ccc(Br)cc1,86% (inactive)
19,Brc1ccc(-c2ccc(CNCCSc3nnnn3-c3ccccc3)o2)cc1,67% (inactive)
20,CCOC(=O)CCC(=O)Nc1nnc2n1CCS2,66% (inactive)
21,CCOC(=O)c1cccc(NC(=O)CCC(=O)N2CC(C)Oc3ccc(C)cc32)c1 (configuration not stated),51% (inactive)
22,O=C(CCC1N=C2c3ccccc3N=C(SCc3ccccc3Cl)N2C1=O)N1CCN(c2ccccc2)CC1 (configuration not stated),49% (active)
23,Cn1cnc(S(=O)(=O)N2CCC(C(=O)Nc3ccc(OC(F)(F)F)cc3)CC2)c1,92% (inactive)
24,CCN1C(C(=O)c2ccccc2)=C(OC(=O)c2ccc(OC)cc2)c2ccccc2S1(=O)=O,46% (active)
25,Cc1oc2ncnc(N3CCCCC3)c2c1C(=O)NCC1CCN(Cc2cccc(F)c2)CC1,-5% (active)

row,SMILES,survival
1,CCN(CC)c1ccc(NC(=O)Cn2ncc3c(C)n(Cc4ccccc4F)c(C)c3c2=O)c(C)c1,79% (inactive)
2,CCC1CN(C(=O)N2CCC(C(=O)N3CCN(c4cccc(C)c4C)CC3)CC2)c2ccccc2O1 (configuration not stated),62% (inactive)
3,CCOC(=O)c1cccnc1SCC(=O)Nc1ccc(C)cc1C,79% (inactive)
4,Cc1cc2c(cc3c(SCc4cccc(Cl)c4)nnc(C)n32)o1,56% (inactive)
5,COc1ccc2oc(-c3ccc(C)c(NC(=O)Cc4ccc(Cl)cc4)c3)nc2c1,151% (inactive)
6,CC(C)c1ccc2occ(CC(=O)Nc3ccccc3Cl)c2c1,85% (inactive)
7,Cc1cccc(NCc2nc3ccccc3n2CCOc2ccccc2C)c1,3% (active)
8,N#Cc1cc2c(=O)n3ccccc3nc2n(-c2nnc(SCc3ccccc3F)s2)c1=O,81% (inactive)
9,Cc1sc2c(c1C)c(=O)n(-c1ccc(Cl)cc1)c(=O)n2Cc1cc(=O)n2cc(Br)ccc2n1,76% (inactive)
10,CC1CCC2C(C1)Nc1c(C(=O)O)cccc1C2(C)C (configuration not stated),40% (active)
11,CC(=O)c1cccc(NC(=O)CCc2c(C)nc3c(-c4ccc(F)cc4)c(C)nn3c2C)c1,76% (inactive)
12,CC(C)c1ccc(NC(=O)c2cc(S(=O)(=O)NC3CCCCC3)ccc2F)cc1,102% (inactive)
13,CCOc1ccc(-n2c(=O)c3c(C)c(C)sc3n(Cc3ccccc3C)c2=O)cc1,85% (inactive)
14,Fc1ccc2[nH]c(-c3cccs3)cc2c1,54% (inactive)
15,O=c1c2sc3ccccc3c2n(Cc2cccc(Cl)c2)c(=O)n1Cc1ccccc1,66% (inactive)
16,CCOCCCNC(=O)c1ccc(-n2c(-c3ccccc3)cc3c2CCCC3)cc1,69% (inactive)
17,CCCCC(=O)N1c2ccccc2C(C)(c2ccccc2)CC1(C)C (configuration not stated),-3% (active)
18,COc1ccc(NC(=O)CS(=O)CC(=O)NC2CCCc3ccccc32)cc1 (configuration not stated),60% (inactive)
19,COC(=O)c1ccccc1NC(=O)c1ccc(COc2cc(C)cc(C)c2)o1,40% (inactive)
20,COc1ccc(N(C)C(=O)c2cc3c(s2)-c2ccccc2OC3)cc1,-2% (active)
21,CC(C)(C)c1ccc(C(=O)Nc2cc(-c3nc4ccccc4o3)ccc2Cl)cc1,13% (active)
22,Cc1ccc(C)c(N2C(=O)N(Cc3cccc(C(F)(F)F)c3)c3ccccc3S2(=O)=O)c1,88% (inactive)
